From PubChem BioAssay
TDP1 cell CPT: qHTS for Inhibitors of human tyrosyl-DNA phosphodiesterase 1 (TDP1): qHTS in cells in presence of CPT | chicken DT40 Tdp1-/-;hTDP1 cells + 20 nM CPT, ATP luminescence, 48 h | AID 686979, 2013 | 420,000 compounds, 12% hits | Potency, µM (series often up to 46.2 µM), usual class: inhibitors; note: nearly all actives have a fitted effect of over 55% in size
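Chicken DT40 Tdp1-/- cells complemented with human TDP1, 400 cells/well, exposed to compounds plus 20 nM camptothecin for at least 48 h at 37 C; viability read as ATP content by CellTiter-Glo luminescence.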
DT40 TDP1 no CPT: qHTS for Inhibitors of human tyrosyl-DNA phosphodiesterase 1 (TDP1): qHTS in cells in absence of CPT; AID 686978, 2013; 420,000 compounds, 15% hits; DT40 Tdp1-/- hTDP1 cells, no CPT, ATP luminescence, 48 h; Potency, µM (doses to about 46.2 µM), actives largely listed as inhibitors; note: nearly all actives have a fitted effect of over 55% in size
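Luminescent ATP content (CellTiter-Glo) served as the growth readout. Knockout chicken DT40 cells expressing human TDP1 were exposed to compounds without camptothecin for a minimum 48 hr at 37 °C.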
HT1080 IDH1KD tx: qHTS for induction of synthetic lethality in tumor cells producing 2HG: qHTS for the HT-1080-IDH1KD cell line. HT-1080 IDH1 knockdown viability, ATP luminescence, 48 h. Potency, µM (highest dose often 46.1 µM), most hits filed as cytotoxic. 360,000 compounds, 2% hits
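% activity derives from luminescence (CellTiter-Glo), normalised to DMSO and no-cell wells. HT-1080-IDH1KD cells, 750/well, had 48 h compound exposure at 37 °C.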
HT1080NT lethal: qHTS for induction of synthetic lethality in tumor cells producing 2HG: qHTS for the HT-1080-NT fibrosarcoma cell line; AID 686970, 2013; 360,000 compounds, 1.6% hits; Potency, µM (titrated, usually from 46.1 µM), usual class: cytotoxic; HT-1080-NT fibrosarcoma viability, CellTiter-Glo ATP luminescence, 48 h;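 note: NT is the 2HG producing partner of a matched IDH1 knockdown line; nearly all actives have a fitted effect of over 55% in size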
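Viability of the 2HG-overproducing fibrosarcoma line after 48 hours of compound exposure at 37 degrees C was determined by luminescence with CellTiter-Glo, and concentration-effect curves were then fitted and categorized.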
IL-1B inflam inh: qHTS for Inhibitors of Inflammasome Signaling: IL-1-beta AlphaLISA Primary Screen | THP-1 LPS/ATP IL-1B secretion, AlphaLISA, 16 h; hits give low values | 360,000 compounds, 4.7% hits | activity change, % at 57.5 µM; in the data active = activity change below about -50%; inconclusive = mostly about -30% to -49%
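THP-1 cells pretreated 1 hr with compounds (up to 57.5 uM final), then stimulated with LPS (250 ng/mL final) plus ATP (1.25 mM final); secreted IL-1B measured by AlphaLISA after 16 hr, decreased signal indicating inhibition.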
Hits are given with their value; - = inactive; ? = inconclusive; . = no result given. Rows were chosen to be rich in hits. Some 19% of all compounds tested hit in one or more screens of this group. Unless noted, calls come from the whole dose curve; as a rule, active = well fitted curve in the direction sought with a large enough effect; inconclusive = small, poorly fitted or top-dose-only effect, or another doubt; inactive = no such curve, though single readings can be large; an effect the other way counts as inactive or inconclusive.

SMILES	TDP1 cell CPT	DT40 TDP1 no CPT	HT1080 IDH1KD tx	HT1080NT lethal	IL-1B inflam inh
CN1CCC2(CC1)c1ccccc1-c1ccccc12	?	15µM	-	-	-67
CC=CC(C)=CC(C)C(=O)CC(O)CC1CC(=O)NC(=O)C1 (stereo not drawn)	8.2µM	5.8µM	-	-	-
CCC(=NCc1cc(OC)cc(OC)c1)c1c(O)[nH]c(=O)[nH]c1=O	?	?	-	-	-
COCCNC(=O)N1[C@H]2CC[C@@H]1C(C(=O)OC)=C(c1ccc(OC)c(OC)c1)C2	-	-	-	-	-
CC(C)N(Cc1nccn1C)C(=O)CCc1nnc(CCCc2ccccc2)o1	-	?	-	-	-
COc1ccc(-n2nnnc2C(c2cc3ccccc3o2)N2CCC(n3c(=O)[nH]c4ccccc43)CC2)cc1 (stereo not drawn)	?	23µM	?	?	-
O=c1c2ccccc2nc(-c2ccccc2)n1-c1ccccc1	?	8.2µM	-	-	-
O=C(N/N=C\c1ccc(COc2ccc([N+](=O)[O-])cc2)o1)c1cccc(Cl)c1	-	?	-	-	-
O=C(CN1CCCCC1)c1ccccc1	-	-	.	.	.
COC(=O)/C(C)=C\CC12OC(C)(C)C3CC(C=C4C(=O)c5c(OC)c6c(c(CC=C(C)C)c5OC431)OC(C)(CCC=C(C)C)C=C6)C2=O (stereo not drawn)	4.6µM	3.7µM	.	.	.
Oc1cc2c(cc1CN1CCN(c3ccccc3F)CC1)OCO2	-	-	-	-	-
CC12C=CC(=O)C=C1CCC1C2C(=O)CC2(C)C(=O)CCC12 (stereo not drawn)	-	-	-	-	-
CC(=O)NC1=C(N2CC2C)C(=O)C(NC(C)=O)=C(N2CC2C)C1=O (stereo not drawn)	1.8µM	4.6µM	-	-	-
O=[N+]([O-])c1cccc(CN2CC=C(c3ccc(F)cc3)CC2)c1	?	?	-	-	-
Cc1ccc(-n2ncc(C(=O)N3CCN(c4ccc(Cl)cc4)CC3)c2C2CCN(C(=O)OC(C)(C)C)CC2)c(C)c1	?	12µM	.	.	.
O=C(COc1ccc(Br)cc1)N1CCN(Cc2c[nH]c3ccccc23)CC1	1.3µM	2.3µM	-	-	?
COC(=O)c1ccccc1-n1c(C)nc2ccccc2c1=O	-	?	-	-	-
COC(=O)C1=C(c2ccc(F)cc2OCc2ccccc2)C[C@@H]2CC[C@H]1N2C(=O)NCc1ccc(C)cc1	?	?	-	-	-59
O=c1c2ccccc2nc(N2CCCC2)n1-c1ccccc1	?	15µM	-	-	-
O=c1c2ccccc2nc(-c2ccccc2)n1-c1ccncc1	?	-	-	-	-
O=c1[nH]c2ccccc2n1C1CCN(C(c2cccs2)c2nnnn2Cc2ccccc2)CC1 (stereo not drawn)	18µM	15µM	16µM	18µM	?
CCOC(=O)[C@]12Cc3ccc(C)cc3[C@H]1N(C1CCCCC1)C(=O)c1ccccc12	2.6µM	2.3µM	5.8µM	8.2µM	-118
OCCNc1c2c(nc3ccccc13)CCCC2	-	-	-	-	-
Cc1nc2cc(C(F)(F)F)ccc2n1C1CCN(Cc2nnnn2Cc2cccs2)CC1	16µM	16µM	-	-	?
O=C1CC(c2ccc(F)cc2)c2c(c3ccccc3oc2=O)O1 (stereo not drawn)	-	-	.	.	.
COc1ccc(OC)c(N2C(=O)NC(=O)/C(=C/c3ccc([N+](=O)[O-])s3)C2=O)c1	16µM	16µM	-	-	-73
COc1ccc([C@H]2CC(=O)C=C(c3ccc4c5c(cccc35)CC4)C2)cc1	?	?	-	-	-
CCOc1ccc(N=C2SCCCN2C)cc1	-	?	-	-	-
